Screening results: PubChem, National Center for Advancing Translational Sciences (NCATS)
Shown are actives, neighbours in structure and some others; about 12% of the full set was active somewhere.
Sfp inh: blocks B. subtilis Sfp PPTase activity | 310,000 tested, 3.5% active | Q9F4F7 | AID 1490 | Biochemical Sfp PPTase activity, qHTS | Potency, µM, most hits filed as inhibitors;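 note: the enzyme is Sfp with the accession as filed and its product quenches rhodamine fluorescence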
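With Hepes-Na pH 7.6 buffer containing 10 mM MgCl2, Sfp (15 nM) modified BHQ-2-YbbR (12.5 uM) using rhodamine-CoA (5 uM). Two reads 30 minutes apart at 525/598 nm yielded each well's rate.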
JMJD2A Tudor: blocks the human JMJD2A Tudor domain; AlphaScreen JMJD2A-Tudor / H3K4me3 peptide binding; Potency, µM (series often up to 114 µM), hits mostly inhibitors; 390,000 tested, 4.4% active; AID 504339; note: nearly all actives have a fitted effect of over 50% in size
BAZ2B block: blocks human BAZ2B | AlphaScreen BAZ2B-H3K14Ac peptide displacement | Potency, µM (top dose mostly 114 µM), usual class: inhibitors | 360,000 tested, 4.4% active | AID 504333; note: nearly all actives have a fitted effect of over 60% in size
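AlphaScreen displacement of biotin-H3(5-23)K14Ac peptide (50 nM final) from BAZ2B (50 nM final) in PBS pH 7.4, 0.01% Tween-20; complex preformed 30 min RT, then compounds (top 110 uM) 30 min RT, beads 20 min dark.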
HP1b chromo inh: inhibitors of HP1-beta chromodomain binding to methylated histone tails; P83916; AlphaScreen HP1-beta / biotin-H3K9me3 peptide binding; Potency, µM (highest dose often 114 µM), usual class: inhibitors; 390,000 tested, 0.56% active; AID 540317; note: nearly all actives have a fitted effect of over 70% in size
Target sequence (P83916 whole entry, looked up): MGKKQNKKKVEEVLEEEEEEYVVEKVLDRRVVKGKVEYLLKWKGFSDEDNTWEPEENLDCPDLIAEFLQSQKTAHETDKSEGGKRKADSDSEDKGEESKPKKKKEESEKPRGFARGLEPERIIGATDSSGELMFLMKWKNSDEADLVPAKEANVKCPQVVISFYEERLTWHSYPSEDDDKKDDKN
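HP1-beta protein (50 nM final) preincubated 30 min at room temperature with biotinylated H3(1-18)K9me3 peptide (50 nM) in PBS pH 7.4, 0.01% Tween-20, then compound added for 30 min. AlphaScreen streptavidin donor/nickel chelate acceptor beads (10 ug/mL final), 30 min dark, luminescence read.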
G9a inh: blocks human histone lysine methyltransferase G9a; G9a H3K9 monomethylation, AlphaScreen, 2 h; Potency, µM (doses to about 102 µM), usual class: inhibitors; 350,000 tested, 8.8% active; AID 504332; note: nearly all actives have a fitted effect of over 75% in size
Target sequence (Q96KQ7 913-1193 limits assumed): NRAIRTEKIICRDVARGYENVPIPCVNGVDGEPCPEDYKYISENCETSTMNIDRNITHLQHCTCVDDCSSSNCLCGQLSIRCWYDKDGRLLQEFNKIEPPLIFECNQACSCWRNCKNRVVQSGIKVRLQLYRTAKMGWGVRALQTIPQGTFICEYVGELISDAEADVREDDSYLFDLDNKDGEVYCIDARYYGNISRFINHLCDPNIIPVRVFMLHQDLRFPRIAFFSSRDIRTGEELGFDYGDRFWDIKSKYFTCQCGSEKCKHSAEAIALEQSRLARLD
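G9a (20 nM) was preincubated 15 min with compound, then reacted 2 h at room temperature with 500 nM biotin-H3K9 peptide and 20 µM SAM. Monomethyl-H3K9 detected by AlphaScreen using anti-H3K9me1 antibody.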
A number is an active result; - = inactive; ? = inconclusive; . = no result shown; [ ] = another dose, or the depositor's remark. Calls come from the whole dose curve; as a rule, active = well fitted curve in the direction sought with a large enough effect; inconclusive = small, poorly fitted or top-dose-only effect, or another doubt; inactive = no such curve, though single readings can be large; an effect the other way counts as inactive or inconclusive.

SMILES	Sfp inh	JMJD2A Tudor	BAZ2B block	HP1b chromo inh	G9a inh
CC1CN(C(c2ccco2)c2sc3ncnn3c2O)CC(C)O1 (configuration not stated)	40µM	-	-	-	40µM
CC(=O)c1sc2nc(CSc3nnnn3-c3ccccc3)[nH]c(=O)c2c1C	?	-	?	-	56.2µM
COc1cccc(CNCC(=O)Nc2ccc(N3CCOCC3)cc2)c1	-	25µM	50µM	?	3.5µM
Cc1csc(C(C#N)C(=O)c2cc3ccccc3o2)n1 (configuration not stated)	50µM	?	?	-	-
OCCN(Cc1ccccc1)Cc1ccc(Cl)cc1Cl	-	3.5µM	?	?	7.1µM
O=C(COC(=O)CNC(=O)c1ccccc1)Nc1cc(C(F)(F)F)ccc1Cl	.	-	.	.	.
Cc1cccc(/C=N/NC(=O)c2c(-c3ccccc3)noc2C)c1O	-	?	25.1µM	-	.
O=C(O)CCC/C=C\C[C@H]1C(=O)C[C@@H](O)[C@@H]1/C=C/[C@@H](O)CCc1ccccc1	-	.	.	.	-
CCOC(=O)C1CCN(C(=O)C2CCN(S(=O)(=O)c3cc(Cl)ccc3OCC)CC2)CC1	-	-	-	-	.
CC1=NN(c2ccccc2)C(=O)/C1=C/c1cc(C)n(C2CC2)c1C	-	-[11.4 µM]	?	-	-[12.7 µM]
Cc1ccc(/C=C2\SC(N3CCCC3)=NC2=O)cc1	-	.	-	.	-
CN1OC[C@@H]2CN(C(=O)CCc3ccccc3)[C@H](c3cccc(N4CCOCC4)c3)C[C@@H]21	.	-	.	-	.
Cc1ccc(C)c(NNC(N)=S)c1	50µM	-	-	-	35µM
Nc1ccc(C(=O)N/N=C/c2cn(Cc3ccc(F)cc3)c3ccccc23)cc1	-	?	?	-	-
CCc1cccc(Nc2ncnc3onc(-c4ccc(F)cc4)c23)c1	.	-	-	-	-
CC1CC1C(=O)Nc1nc(-c2ccccn2)cs1 (configuration not stated)	25µM	56µM	?	?	8.9µM
CCOC(=O)c1ccccc1NC(=O)CSc1nc(=O)[nH]c2c1CCC2	.	-	-	-	-
C[C@H](CO)N1C[C@H](C)[C@@H](CN(C)C(=O)Nc2ccc3c(c2)OCO3)Oc2ccc(NS(=O)(=O)c3ccccc3)cc2C1=O	.	-	.	-	.
Cc1cc[n+](Cc2ccc([N+](=O)[O-])cc2)cc1	-	-	-	-	45µM
CC(=O)c1c(C)[nH]c(C(=O)Nc2ccccn2)c1C	-	-	-	-	-
COc1ccc(NC(=O)C2CC(c3ccccc3O)=NO2)cc1OC (configuration not stated)	-	-	-	-	44.7µM
Clc1cccc(CN2CCc3c([nH]c4ccccc34)C2)c1Cl	-	22µM	22µM	?	50µM
CCCCn1c(-c2cccnc2)nc2cc3[nH]c(=O)c(C(C)C)nc3cc21	-	-	-	-	?
CC1(C)C2([N+](=O)[O-])CN3CC1([N+](=O)[O-])CN(C2)C3c1ccc(O)c(O)c1 (configuration not stated)	-	?	-	-	22µM
Cc1ccc(N/N=C/c2ccncc2)cc1	-	?	?	-	28µM
SMILES	Sfp inh	JMJD2A Tudor	BAZ2B block	HP1b chromo inh	G9a inh
O=C(N/N=C/c1ccc(F)cc1)c1cc(-c2ccccn2)nc2ccccc12	.	-	-	-	-
CC(OC(=O)c1ccccc1NCCO)C(=O)NCC(=O)Nc1ccc(F)c(F)c1F (configuration not stated)	-	-	-	-	28.2µM
Cc1ccc(OCC(=O)N/N=C/c2cccc3cccnc23)cc1	-	56.2µM	31.6µM	-	.
COc1cccc(Nc2ccc(N3CCCCC3)cc2)c1OC	.	31.6µM	14.1µM	31.6µM	-[0.501 µM]
Cc1ccccc1OCCNC(=O)/C=C/c1ccccc1	-	-	-	-	-
CCOC(=O)N1CCN(c2nc3ccccn3c(=O)c2C=O)CC1	-	-	-	-	-
C=CCn1c(SCCCc2ccccc2)nc2c1c(=O)[nH]c(=O)n2C	-	-	-	-	45µM
CC(C)NC(=O)N(C)C[C@H]1Oc2c(NC(=O)C3CCCCC3)cccc2C(=O)N([C@H](C)CO)C[C@@H]1C	.	-	.	-	.
Cc1ccc(N/N=C/c2c(C)c(C#N)c(=O)n(C)c2O)cc1C	13µM	11µM	56µM	-	0.79µM
CC(Cc1n[nH]c(=S)o1)c1ccccc1 (configuration not stated)	-	?	?	-	8.9µM
Cc1nn(-c2ccccc2)c(Cl)c1C1C(C#N)=C(N)OC2=C1C(=O)CC(C)(C)C2 (configuration not stated)	-	-	-	-	-
CCCc1cc(=O)n2[nH]c(NC(=O)c3ccco3)nc2n1	-	-	-	-	79µM
Nc1c(N=O)c(=O)[nH]c(=O)n1-c1ccccc1	.	50.1µM	.	-	.
C=CCc1cc(Cl)ccc1OCCCNC(C)CC (configuration not stated)	-	22µM	-	?	10µM
CC(C)CCNC(=O)[C@H](CC(C)C)NC(=O)[C@H]1O[C@@H]1C(=O)O	-	.	-	.	35µM
Cc1ccc(Oc2ccccc2/C=C2\SC(=O)N(C)C2=O)cc1	-	-	-	-	-
CCOC(=O)Sc1nc2ncncc2[nH]1	.	3.55µM	.	?	.
O=C(NCCc1c[nH]c2ccccc12)[C@@H]1C[C@H]1[C@@H](NP(=O)(c1ccccc1)c1ccccc1)c1ccccc1	-	.	?	.	79.4µM
Cc1cccc(-c2c3c(=O)n(C)c(=O)n(C)c3c3c(C)nc4ccccc4n23)c1	.	-	-	-	-
CCCCCCCC(=O)OCCOC(=O)CCCCCCC	-	.	.	.	-
CCCCCCCCCCCCCCCC(=O)C1=C(O)C(CO)OC1=O (configuration not stated)	-	.	.	.	10µM
COc1ccc(NC(=O)c2ccccc2Sc2ccc(NC(C)=O)nc2)cc1	-	-	?	-	20µM
O=C1C=C(N2CCOCC2)C2(CCCCC2)O1	-	-	?	-	44.7µM
Cc1ccccc1NC(=O)c1c(NC(=O)c2ccncc2)sc2c1CCC(C(C)(C)C)C2 (configuration not stated)	.	?	-	-	17.8µM
O=C(NCc1ccccc1F)c1cc2ccccn2n1	.	-	-	-	-
SMILES	Sfp inh	JMJD2A Tudor	BAZ2B block	HP1b chromo inh	G9a inh
CCOC(=O)c1c(C)[nH]c(C)c1S(=O)(=O)N(C)CC(=O)Nc1ccc(C)c(F)c1	.	-	-	-	-
CC[C@H]1NC(=O)c2cc(S(N)(=O)=O)c(Cl)cc2N1	-	.	.	.	-[21.5 µM]
CSc1cccc(NC(=S)N2CCC(N(C)C3CCCCC3C)CC2)c1 (configuration not stated)	-	-	?	-	50.1µM
COc1ccc(-c2nc(CN3CCN(Cc4cccc(Cl)c4)CC3)c(C)o2)cc1	-	?	?	-	-[0.501 µM]
CCN(CC)c1ccc(NC(=O)c2ccc(Br)o2)c(C)c1	-	56µM	40µM	?	?
CCc1ccc(C(O)(c2ccccc2OC)C(CN2CCOCC2)c2ccccc2)cc1 (configuration not stated)	-	-	.	-	45µM
